According to ChEMBL document CHEMBL1961873, “Compounds: GSK PKIS; Assays: Nanosyn kinase panel” (2012):
“And” between values parts separate entries of the source, which are not always exact repeats. Identical values can stand only once.

Legend:
[1] = molecular target: Casein kinase I isoform gamma-2 (Homo sapiens) (UniProt P78368); conditions: at 1 µM
[2] = molecular target: Casein kinase I isoform gamma-3 (Homo sapiens) (UniProt Q9Y6M4); conditions: at 0.1 µM
[3] = molecular target: Casein kinase I isoform gamma-3 (Homo sapiens) (UniProt Q9Y6M4); conditions: at 1 µM
[4] = molecular target: Cyclin-dependent kinase 1 (Homo sapiens) (UniProt P06493); conditions: at 0.1 µM
[5] = molecular target: Cyclin-dependent kinase 1 (Homo sapiens) (UniProt P06493); conditions: at 1 µM
[6] = molecular target: Cyclin-dependent kinase 2 (Homo sapiens) (UniProt P24941); conditions: at 0.1 µM
[7] = molecular target: Cyclin-dependent kinase 2 (Homo sapiens) (UniProt P24941); conditions: at 1 µM
[8] = molecular target: Cyclin-dependent kinase 2 (Homo sapiens) (UniProt P24941); conditions: at 0.1 µM; remark: listed apart in the source
[9] = molecular target: Cyclin-dependent kinase 2 (Homo sapiens) (UniProt P24941); conditions: at 1 µM; remark: listed apart in the source
[10] = molecular target: CDK3/Cyclin E (Homo sapiens) (UniProt P24864+Q00526); conditions: at 0.1 µM;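 also: reported percentages are mean inhibition values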
CDK3/Cyclin E (Homo sapiens), sequence (P24864 whole entry, looked up): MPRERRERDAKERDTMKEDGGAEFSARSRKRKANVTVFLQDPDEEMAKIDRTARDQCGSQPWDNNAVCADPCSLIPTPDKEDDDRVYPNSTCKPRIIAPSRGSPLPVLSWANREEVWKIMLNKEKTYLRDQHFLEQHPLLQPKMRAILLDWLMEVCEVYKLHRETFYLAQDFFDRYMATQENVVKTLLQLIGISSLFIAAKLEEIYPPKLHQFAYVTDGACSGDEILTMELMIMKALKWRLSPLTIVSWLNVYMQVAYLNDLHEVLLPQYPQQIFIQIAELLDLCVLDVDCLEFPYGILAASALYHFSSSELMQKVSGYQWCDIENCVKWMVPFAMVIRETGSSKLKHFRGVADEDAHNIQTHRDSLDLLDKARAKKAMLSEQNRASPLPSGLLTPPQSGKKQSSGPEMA
CDK3/Cyclin E (Homo sapiens), sequence (Q00526 whole entry, looked up): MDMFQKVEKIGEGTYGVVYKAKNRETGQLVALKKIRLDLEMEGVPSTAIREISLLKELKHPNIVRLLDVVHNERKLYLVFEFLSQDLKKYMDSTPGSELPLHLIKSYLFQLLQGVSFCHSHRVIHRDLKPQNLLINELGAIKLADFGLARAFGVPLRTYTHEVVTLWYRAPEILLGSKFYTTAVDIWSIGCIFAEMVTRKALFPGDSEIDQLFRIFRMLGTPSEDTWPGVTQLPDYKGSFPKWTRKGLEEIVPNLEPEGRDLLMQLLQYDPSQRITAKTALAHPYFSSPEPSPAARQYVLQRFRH

Cyclin-dependent kinase 1 (Homo sapiens), sequence (P06493 whole entry, looked up): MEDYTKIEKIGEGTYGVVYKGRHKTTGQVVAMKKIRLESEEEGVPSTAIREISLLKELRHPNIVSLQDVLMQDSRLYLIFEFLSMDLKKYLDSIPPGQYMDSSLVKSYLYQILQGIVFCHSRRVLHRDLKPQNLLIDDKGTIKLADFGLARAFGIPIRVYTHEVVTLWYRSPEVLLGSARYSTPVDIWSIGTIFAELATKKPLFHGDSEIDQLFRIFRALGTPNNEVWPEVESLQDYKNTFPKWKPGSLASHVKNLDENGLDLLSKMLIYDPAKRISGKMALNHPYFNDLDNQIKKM
Casein kinase I isoform gamma-2 (Homo sapiens), sequence (P78368 whole entry, looked up, canonical isoform): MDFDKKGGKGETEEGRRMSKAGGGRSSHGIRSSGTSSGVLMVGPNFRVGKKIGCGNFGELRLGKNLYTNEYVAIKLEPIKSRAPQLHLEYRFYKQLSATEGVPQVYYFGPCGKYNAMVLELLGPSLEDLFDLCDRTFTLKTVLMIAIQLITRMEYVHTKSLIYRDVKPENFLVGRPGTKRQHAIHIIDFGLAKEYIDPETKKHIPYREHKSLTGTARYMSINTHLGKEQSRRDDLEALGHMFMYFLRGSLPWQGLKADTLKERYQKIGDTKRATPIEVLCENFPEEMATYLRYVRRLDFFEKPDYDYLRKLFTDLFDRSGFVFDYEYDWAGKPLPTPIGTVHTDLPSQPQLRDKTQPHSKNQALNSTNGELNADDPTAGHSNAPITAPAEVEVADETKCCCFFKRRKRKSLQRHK
Casein kinase I isoform gamma-3 (Homo sapiens), sequence (Q9Y6M4 whole entry, looked up, canonical isoform): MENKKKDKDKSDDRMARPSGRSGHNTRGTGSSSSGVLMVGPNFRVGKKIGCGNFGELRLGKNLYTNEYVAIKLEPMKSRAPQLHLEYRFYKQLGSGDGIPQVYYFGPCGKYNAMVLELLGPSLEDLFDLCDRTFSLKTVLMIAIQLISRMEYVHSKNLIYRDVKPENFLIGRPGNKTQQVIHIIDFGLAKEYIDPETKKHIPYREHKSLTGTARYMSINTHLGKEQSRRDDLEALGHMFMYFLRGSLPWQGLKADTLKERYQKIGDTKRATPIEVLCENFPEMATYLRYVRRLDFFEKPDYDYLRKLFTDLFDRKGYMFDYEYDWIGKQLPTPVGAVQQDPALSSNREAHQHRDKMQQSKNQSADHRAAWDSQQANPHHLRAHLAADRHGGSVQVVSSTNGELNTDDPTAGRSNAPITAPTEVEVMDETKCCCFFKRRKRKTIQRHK

Row | SMILES | inhibition [1] | inhibition [2] | inhibition [3] | inhibition [4] | inhibition [5] | inhibition [6] | inhibition [7] | inhibition [8] | inhibition [9] | inhibition [10]
1 | Nc1nonc1-c1nc2cnccc2n1C1CC1 | 3.78% and -0.61% | 3.26% and -1.06% | 2.82% and 0.84% | 1.19% and -3.89% | 8.14% and 3.98% | 5% and 1.12% | 28% and 29.5% | 5.56% and 1.64% | 23.7% and 19.1% | 3.57% and 1.86%
2 | CCS(=O)(=O)c1ccc(OC)c(Nc2ncc(-c3cccc(C(C)=O)c3)o2)c1 | 1.92% | 1.93% | 1.37% | 0.64% | 1.52% | 1.87% | 6.76% | 3.84% | 8.73% | 0.35%
3 | CN1CCN(Cc2ccc(-c3cc4ncnc(Nc5ccc(OCc6cccc(F)c6)c(Cl)c5)c4s3)o2)CC1 | 4.06% and 5.69% | 2.07% and 2.73% | 3.72% and 4.9% | 1.26% and -0.15% | 3.35% | 2.79% and 0.8% | 5.88% and 5.34% | 3.41% and 3.54% | 4.99% and 6.73% | -1.62% and 3.97%
4 | FC(F)(F)CNc1nccc(-c2cnn3ncccc23)n1 | 14.1% | 3.44% | 10.6% | 4.59% | 29.1% | 1.79% | 14.1% | 4.11% | 16.4% | 1.36%
5 | O=C(O[C@H]1CN[C@H](C#Cc2cc3ncnc(Nc4ccc5c(ccn5Cc5cc(F)ccc5F)c4)c3s2)C1)N1CCOCC1 | 5.86% | 2.96% | 4.98% | -0.04% | 1.97% | 1.56% | 4.93% | 3.67% | 2.07% | 4.08%
6 | Cc1nnc(-c2cccc(-c3ccc(C(=O)NCC4CC4)cc3)c2)o1 | 4.15% | 3.29% | 3.17% | -0.13% | 2.72% | 2.01% | 13.5% | 4.78% | 4.88% | 3.15%
7 | COc1ccc(Nc2ncc(-c3ccccc3)o2)cc1OC | 4.12% | -0.65% | 3.3% | 8.02% | 29.9% | 8.91% | 31.6% | 7.2% | 27.6% | 6.29%
8 | CN(C)CCNC(=O)Nc1ccc(N(C)c2ccnc(Nc3ccc(CS(C)(=O)=O)cc3)n2)cc1 | 4.71% | 2.93% | 4.26% | 0.42% | 2.58% | 1.03% | 0.46% | 3.93% | 5.24% | 1.45%
9 | COC(=O)Nc1nc2cc(Oc3ccc(NC(=O)Nc4ccccc4)cc3)ccc2[nH]1 | 1.9% | 0.58% | 1.63% | 1.24% | 1.72% | 1.21% | 0.35% | 1.69% | 3.15% | 2.16%
10 | O=C(O[C@H]1CN[C@H](C#Cc2cc3ncnc(Nc4ccc5c(cnn5Cc5ccccc5)c4)c3s2)C1)N1CCOCC1 | 0.77% | -1.09% | 1.79% | 2.44% | 4.08% | 0.92% | -1.09% | 3.48% | 2.34% | -0.1%
11 | COc1cc(Nc2ncc(-c3ccccc3)o2)cc(OC)c1 | 5.36% | 5.09% | 3.43% | 0.36% | 4.4% | 1.87% | 12.7% | 3.39% | 15.1% | -1.04%
12 | Cc1ccc(-c2cc3c(NC(=O)C4CC4)ncnc3o2)cc1 | 5.03% | 2.01% | 3.1% | 0.77% | 3.16% | 1.63% | 0.2% | 4.69% | 6.42% | 1.4%
13 | CS(=O)(=O)Nc1ccc(-c2ccc3c(NC(=O)C4CC4)n[nH]c3c2)cc1 | 4.11% | 4.47% | 2.66% | 0.29% | 3.65% | 2.2% | 6.28% | 2.71% | 5.01% | 0.71%
14 | Fc1cccc(COc2ccc(Nc3ncncc3C#Cc3ccccc3)cc2Cl)c1 | 4.69% | 4.31% | 4.88% | 0.35% | 1.89% | 1.7% | 5.5% | 4.38% | 4.99% | 1.59%
15 | COc1cc(N2CCN(C(C)C)CC2)ccc1Nc1nc(Nc2cccc(F)c2C(=O)O)c2cc[nH]c2n1 | 4.83% | 1.83% | 4.22% | 1.3% | 1.51% | 1.99% | 5.79% | 4.11% | 4.66% | 4.48%
16 | Nc1ncnc2occ(-c3ccc(NC(=O)Nc4cc(C(F)(F)F)ccc4F)cc3)c12 | 4.53% and -0.27% | 0.69% and 0.19% | 6.26% and 0.91% | 2.66% and 1.33% | 11.4% and 4.55% | 2.5% and 0.72% | 13.5% and 5.32% | 2.09% and 0.45% | 15.5% and 5.95% | 1.13% and 2.46%

Row | SMILES | inhibition [1] | inhibition [2] | inhibition [3] | inhibition [4] | inhibition [5] | inhibition [6] | inhibition [7] | inhibition [8] | inhibition [9] | inhibition [10]
17 | NS(=O)(=O)c1cccc(N/C=C2\C(=O)Nc3ccccc32)c1 | 12.7% | 5.4% | 14% | 2.85% | 7.45% | 4.87% | 8.39% | 5.07% | 16% | 4.56%
18 | CS(=O)(=O)CCNCc1ccoc1-c1ccc2ncnc(Nc3ccc(OCc4ccccc4)cc3)c2c1 | 0.93% | 1.14% | 0.44% | -0.72% | 1.35% | 1.48% | 3.32% | 1.98% | 3.45% | -1.56%
19 | CS(=O)(=O)CCNCc1ccc(-c2ccc3ncnc(Nc4ccc(OCc5ccccc5)cc4)c3c2)o1 | 2.81% | 2.43% | 1.23% | 0.68% | -4.99% | 1.6% | 2.53% | 2.45% | 3.9% | -1.1%
20 | O=C(O[C@H]1CN[C@H](C#Cc2cc3ncnc(Nc4ccc(OCc5cccc(F)c5)c(Cl)c4)c3s2)C1)N1CCOCC1 | 5.59% | 4.52% | 3.53% | 0.36% | 1.18% | 1.57% | -1.38% | 4.21% | 2.99% | 2.77%
21 | N#Cc1ccc2c(-c3ccnc(NC4CC4)n3)c(-c3ccc(F)cc3)nn2c1 | 3.98% | 2.06% | 5.03% | 0.15% | -0.22% | 1.26% | 0.36% | 1% | 0.3% | -0.85%
22 | COc1cc2c(cc1Nc1nc(Nc3cccc(F)c3C(N)=O)c3cc[nH]c3n1)N(C(=O)CN1CCN(C(C)C)CC1)CC2 | 5.31% | 3.51% | 7.32% | 2.14% | 0.55% | 3.46% | 1.57% | 0.67% | 0.45% | -1.81%
23 | Nc1nccc(-c2c(-c3ccc(F)cc3)ncn2C2CCNCC2)n1 | 1.81% and 6.64% | -1.77% and 1.52% | 15.6% and 20.3% | 0.24% and 0.46% | 2.44% and 1.3% | 4.08% and 1.21% | -7.29% and 6.19% | -1.76% and 0.82% | -0.76% and 1.53% | -0.31% and 0.39%
24 | CCOc1ccc2c(-c3ccnc(Nc4cc(OC)cc(C(F)(F)F)c4)n3)cnn2n1 | 2.72% | -2.09% | 2.37% | 2.86% | 12.1% | 2.24% | 12.5% | 1.37% | 11.9% | 3.56%
25 | Cn1c(-c2nonc2N)nc2cnccc21 | 3.42% | 1.53% | 2.15% | 1.15% | 4.4% | 2.01% | 11.2% | 3.69% | 11.6% | 6.05%
26 | CC1=C(C(=O)Nc2ccc3[nH]ncc3c2)C(c2ccc(F)cc2)N=C(c2ccc(C(F)(F)F)nc2)N1 (stereo not given) | 2.44% | 0.89% | 1.64% | -0.29% | 0.48% | 2.22% | 3.53% | 2.03% | 3.67% | 0.12%
27 | CC(C)c1ccc(-c2cc(-c3c[nH]nc3-c3ccccn3)ccn2)cc1 | 1.17% | -0.24% | 3.43% | -0.07% | 2.01% | 1.87% | -0.02% | 1.12% | 1.4% | -1.25%
28 | CCn1c(-c2nonc2N)nc2cncc(C(=O)NCCNC)c21 | 5.17% | 3.69% | 3.84% | 0.45% | 0.67% | 0.58% | 3.6% | 2.89% | 5.11% | -2.24%
29 | NS(=O)(=O)c1ccc(N/N=C2\C(=O)Nc3ccc(C(=O)NCc4ccncc4)cc32)cc1 | 4.22% | 1.86% | 5.91% | 31.4% | 71.3% | 84.9% | 110% | 78% | 86.2% | 53.2%
30 | COC(=O)Nc1nc2ccc(Oc3ccc(NC(=O)Nc4cc(C(F)(F)F)ccc4F)cc3)cc2s1 | -0.08% | -1.45% | 0.18% | 0.44% | 3.26% | 1.75% | 3.03% | 1.36% | 2.74% | 0.88%
31 | CS(=O)(=O)CCNCc1ccc(-c2ccc3ncnc(Nc4ccc(OCc5cccc(C(F)(F)F)c5)cc4)c3c2)o1 | 3.89% | 3.14% | 2.45% | 1.34% | 0.34% | 2.27% | 1.87% | 2.01% | 3.44% | -1.58%
